# Assay results from PubChem BioAssay (NCATS).
# “And” between values parts separate entries of the source, which are not always exact repeats. Equal entries are not always repeated. Results filed as inconclusive are left out. The source made the active and inactive calls. The call rests on the fitted dose curve; in most records, active means well fitted curve in the direction sought with a large enough effect; inconclusive means small, poorly fitted or top-dose-only effect, or another doubt; inactive means no such curve, though single readings can be large or run the other way. Where a SMILES comes first, the peptide text is derived from it. Bridges are numbered along the chain shown (N, C = ends). [ ]: non-standard residue; d: D form. The star is where a group is joined. Dab(CH2SO3H) = N[C@@H](CCNCS(=O)(=O)O)C(=O)O; X3 = CC[C@@H](C)CCCCC(=O)*; Dab = NCC[C@H](N)C(=O)O
# Experiment: qHTS Assay for Identifying Gametocytocidal Compounds (AID 743244);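 on max response: actives lower the fluorescent signal which means gametocytes are killed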
# Settings: P. falciparum 3D7 stage III-V gametocytes, alamarBlue, 72 h; max response: active compounds read low
# Method in brief: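 Stage III-V P. falciparum 3D7 gametocytes, 20,000 per well, were exposed to compounds for 72 h at 37C, 5% CO2. AlamarBlue was then added for 24 h and viability was read as fluorescence at Ex 525/Em 598 nm.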
# On the % scale 0 is the no-effect control and ±100 the full control effect; potency means the concentration at half of the fitted maximal effect.
Structure (SMILES),max response,Potency
CC1(C)C(C=C(Cl)Cl)C1C(=O)OCc1cccc(Oc2ccccc2)c1 (configuration not stated),-8.09% (inactive),–
COC(=O)CCC(=O)CN,-0.174% (inactive),–
CC[C@@]1(O)C(=O)OCc2c1cc1n(c2=O)Cc2cc3c([N+](=O)[O-])cccc3nc2-1,2.02% (inactive),–
CC[C@H]1OC(=O)[C@H](C)[C@@H](O[C@H]2C[C@@](C)(OC)[C@@H](O)[C@H](C)O2)[C@H](C)[C@@H](O[C@@H]2O[C@H](C)C[C@H](N(C)C)[C@H]2O)[C@](C)(O)C[C@@H](C)/C(=N\OCOCCOC)[C@H](C)[C@@H](O)[C@]1(C)O,-7.41% (inactive) and 9.46% (inactive),–
CCC(=O)O[C@@H]1CC(=O)O[C@H](C)C/C=C/C=C/[C@H](O)[C@H](C)C[C@H](CC=O)[C@H](O[C@@H]2O[C@H](C)[C@@H](O[C@H]3C[C@@](C)(O)[C@@H](OC(=O)CC)[C@H](C)O3)[C@H](N(C)C)[C@H]2O)[C@H]1OC,4.15% (inactive),–
COc1ccc(C[C@H](N)C(=O)N[C@H]2[C@@H](O)[C@H](n3cnc4c(N(C)C)ncnc43)O[C@@H]2CO)cc1,–,1.05 µM (active)
CCCCCCCC(=O)O,10% (inactive),–
CCCC(=O)Nc1ncnc2c1ncn2[C@@H]1O[C@@H]2COP(=O)(O)O[C@H]2[C@H]1OC(=O)CCC,-2.66% (inactive),–
Cc1onc(-c2ccccc2)c1C(=O)N[C@@H]1C(=O)N2[C@@H]1SC(C)(C)[C@@H]2C(=O)O,-0.392% (inactive),–
CCCC(=O)O[C@]1(C(=O)COC(C)=O)CC[C@H]2[C@@H]3C[C@H](F)C4=CC(=O)C=C[C@]4(C)[C@@]3(F)[C@@H](O)C[C@@]21C,9.8% (inactive),–
C#C[C@]1(O)CC[C@H]2[C@@H]3CCC4=CCCC[C@@H]4[C@H]3C(=C)C[C@@]21CC,-1.95% (inactive),–
Cc1cn([C@H]2C[C@H](O)[C@@H](CO)O2)c(=O)[nH]c1=O,5.37% (inactive),–
CCC[C@@H]1C[C@@H](C(=O)N[C@@H]([C@H]2O[C@H](SC)[C@H](OP(=O)(O)O)[C@@H](O)[C@H]2O)[C@H](C)Cl)N(C)C1,4.72% (inactive) and 1.78% (inactive),–
Cc1c(C)c2c(c(C)c1O)CC[C@@](C)(CCC[C@H](C)CCC[C@H](C)CCCC(C)C)O2,1.54% (inactive) and 7.72% (inactive),–
C[C@@H]1[C@H](O)[C@@H](C)/C=C/C=C\C=C\C=C\C=C\C=C\C=C\[C@H](O[C@@H]2O[C@H](C)[C@@H](O)[C@H](N)[C@@H]2O)C[C@@H]2O[C@](O)(C[C@@H](O)C[C@@H](O)[C@H](O)CC[C@@H](O)C[C@@H](O)CC(=O)O[C@H]1C)C[C@H](O)[C@H]2C(=O)O (stereo in doubt),4.52% (inactive),–
COCC(=O)Nc1cc(Sc2ccccc2)ccc1N=C(NC(=O)OC)NC(=O)OC,-1.05% (inactive),–
CO[C@@H]1[C@@H](O[C@@H]2O[C@H](C)[C@@H](O[C@H]3C[C@@](C)(O)[C@@H](O)[C@H](C)O3)[C@H](N(C)C)[C@H]2O)[C@@H](CC=O)C[C@@H](C)[C@@H](O[C@@H]2CC[C@H](N(C)C)[C@@H](C)O2)/C=C/C=C/C[C@@H](C)OC(=O)C[C@H]1O,23.5% (inactive),–
CC(C)=O,-8.02% (inactive),–
COc1ccc(C[C@@H](C)NC[C@H](O)c2ccc(O)c(NC=O)c2)cc1,19.6% (inactive),–

Structure (SMILES),max response,Potency
CCC(=O)OCC(=O)[C@@]1(OC(=O)CC)[C@H](C)C[C@H]2[C@H]3[C@H]([C@@H](O)C[C@@]21C)[C@@]1(C)C=CC(=O)C=C1C[C@H]3Cl,-4.51% (inactive),–
O=C(O)c1cc(=O)c2c3nc4ccccc4oc-3cc(=O)c2[nH]1,-14.4% (inactive),–
CCCCC(C)(O)C/C=C/[C@H]1[C@H](O)CC(=O)[C@@H]1CCCCCCC(=O)OC (some centres not stated),-1.16% (inactive),–
CC1=C(/C=C/C(C)=C/C=C/C(C)=C/CO)C(C)(C)CCC1,11.8% (inactive),–
COC(F)(F)C(Cl)Cl,1.97% (inactive),–
CC(C)(C)C(=O)OCOC(=O)[C@@H]1N2C(=O)[C@@H](N=CN3CCCCCC3)[C@H]2SC1(C)C,2.95% (inactive),–
CO[C@H]1C[C@H](O[C@H]2[C@H](C)[C@@H](O[C@@H]3O[C@H](C)C[C@H](N(C)C)[C@H]3OC(C)=O)[C@@H](C)C[C@]3(CO3)C(=O)[C@H](C)[C@@H](OC(C)=O)[C@@H](C)[C@@H](C)OC(=O)[C@@H]2C)O[C@@H](C)[C@@H]1OC(C)=O,7.91% (inactive),–
O=S(=O)(O)c1ccc2c(N=Nc3ccc(S(=O)(=O)O)c4ccccc34)c(O)c(S(=O)(=O)O)cc2c1,11.5% (inactive),–
CC1(C)S[C@@H]2[C@H](NC(=O)C(N)c3ccccc3)C(=O)N2[C@H]1C(=O)OC1OC(=O)c2ccccc21 (some centres not stated),16.4% (inactive),–
CCNC(=O)[C@@H]1CCCN1C(=O)[C@H](CCCN=C(N)N)NC(=O)[C@H](CC(C)C)NC(=O)[C@@H](Cc1c[nH]c2ccccc12)NC(=O)[C@H](Cc1ccc(O)cc1)NC(=O)[C@H](CO)NC(=O)[C@H](Cc1c[nH]c2ccccc12)NC(=O)[C@H](Cc1cnc[nH]1)NC(=O)[C@@H]1CCC(=O)N1,–,6.31 µM (active)
CC1(C)S[C@@H]2[C@H](NC(=O)C(C(=O)O)c3ccsc3)C(=O)N2[C@H]1C(=O)O (some centres not stated),10.2% (inactive),–
CC(C)(C)NC(=O)[C@@H]1C[C@@H]2CCCC[C@@H]2CN1C[C@@H](O)[C@H](Cc1ccccc1)NC(=O)[C@H](CC(N)=O)NC(=O)c1ccc2ccccc2n1,–,10 µM (active)
CC[C@@H](C)CCCCC(=O)N[C@@H](CCNCS(=O)(=O)O)C(=O)N[C@H](C(=O)N[C@@H](CCNCS(=O)(=O)O)C(=O)N[C@H]1CCNC(=O)[C@H]([C@@H](C)O)NC(=O)[C@H](CCNCS(=O)(=O)O)NC(=O)[C@H](CCNCS(=O)(=O)O)NC(=O)[C@H](CC(C)C)NC(=O)[C@@H](CC(C)C)NC(=O)[C@H](CCNCS(=O)(=O)O)NC1=O)[C@@H](C)O (X3-[Dab(CH2SO3H)]T[Dab(CH2SO3H)][Dab][Dab(CH2SO3H)][dL]L[Dab(CH2SO3H)][Dab(CH2SO3H)]T; lactam 4-C),5.78% (inactive),–
CC(O)CO (configuration not stated),5.22% (inactive),–
C=CC1=C(C)C2=CC3=NC(=C(CC(=O)[O-])C4=NC(=C(C)C4=C([O-])[O-])C=c4[n-]c(c(C)c4CC)=CC1=N2)C(CCC(=O)[O-])C3C.[Cu+2].[Na+].[Na+].[Na+] (configuration not stated),14.4% (inactive),–
O=S(=O)(O)c1cc(O)c2c(N=Nc3ccc(Nc4ccccc4)c4c(S(=O)(=O)O)cccc34)cc(S(=O)(=O)O)cc2c1,-8.84% (inactive),–
CNc1cc(OC)c(C(=O)N[C@H]2CCN(Cc3ccccc3)[C@H]2C)cc1Cl,-16.8% (inactive),–
CC[N+](CC)(CC)CCC(O)(c1ccccc1)C1CCCCC1 (configuration not stated),4.48% (inactive),–
